# Data from PubChem BioAssay (NCI).
# The panel holds about 83,000 compounds, 20% with a hit somewhere; the sample as a whole holds those more often.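 Testing used 96-well plates and a 48-hour single-concentration exposure. Example: -40 means 40% of the starting cells died.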 A number with no mark means an inactive call. Calls of active or inactive are those of the source. The calls were made as follows: active = growth percent below 10; inactive = the rest.
# Test system: UACC-257 melanoma
# Assay: NCI-60 one-dose screen, 48 h (100 = growth as untreated, 0 = no growth, -100 = all killed)
# Settings: 10 µM unless noted
row,Compound,growth
1,COC(=O)CCSC1=C(C)C(=O)c2ccccc2C1=O,106%
2,CCc1cc(OC(=O)N2CCC(N3CCCCC3)CC2)ccc1Nc1cc(-c2ccc(-n3cccn3)cc2)[nH]n1,-49.1% (active)
3,O=C(Nc1cc(C(F)(F)F)cc(C(F)(F)F)c1)Nc1ccc2oc(=O)ccc2c1,1.17% (active)
4,Cc1ccc2c(n1)C(=O)C(Cl)=C(Nc1ccc(C(=O)OC(C)(C)C)cc1)C2=O,29.5% [9.25 µM]
5,Cc1cc(=O)[nH]c(O)c1C#N,100%
6,CCN(CC)S(=O)(=O)c1ccc(-c2nc(C(Cl)Cl)nc3cc(C)nn23)cc1,59.3%
7,CNC(=O)Nc1ccc(Nc2cc(-c3ccc(-n4cccn4)cc3)[nH]n2)c(C)c1,115%
